Source: PubChem BioAssay AID1159580 (chemical genetic matrix, 2015)
Several values for one entry are separate records, joined by “and”; a condition that tells them apart may be missing. Identical values can stand only once. Screen size: about 5,500 compounds; about 2,000 (36%) were called active. Not shown: some 18% with an inconclusive outcome. No stated cut-off is given here; in the data, active means normalized growth mostly below about 0.91 (no sharp cut-off); inconclusive means no clear call, values can overlap the other calls; inactive means mostly above about 0.92. Some of the results follow.

Assay: chemical genetic growth profiling, strain panel (AID 1159580);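 further: tested at 20 µM; growth read once vehicle control cultures reached saturation at 30 °C; 1 = growth at the plate median or of vehicle wells; lower values mean less growth of the strain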
Conditions: S. cerevisiae deletion strains, growth OD

Measured: normalized growth

CCNc1nc(Cl)nc(NC(C)C)n1
inactive: locus YAL013W, strain DEP1, active compounds read low 1.01 | locus YAL021C, strain ccr4, active compounds read low 0.995 | locus YAL026C, strain drs2, active compounds read low 1.01 | locus YAL030W, strain snc1, active compounds read low 0.999 | locus YBL061C, strain skt5, active compounds read low 1.01 | locus YBR009C, strain hhf1, active compounds read low 0.99 | locus YBR021W, strain FUR4, active compounds read low 1.02 | locus YBR023C, strain chs3, active compounds read low 0.998 | locus YBR171W, strain sec66, active compounds read low 0.995 | locus YBR229C, strain ROT2, active compounds read low 1.01 | locus YBR231C, strain swc5, active compounds read low 1.01 | locus YBR279W, strain paf1, active compounds read low 0.998 | locus YCL011C, strain gbp2, active compounds read low 0.993 | locus YCL016C, strain dcc1, active compounds read low 0.995 | locus YCL029C, strain bik1, active compounds read low 1.02 | locus YCL061C, strain MRC1, active compounds read low 0.99 | locus YCL069W, strain vba3, active compounds read low 0.997 | locus YCR088W, strain abp1, active compounds read low 1 | locus YDL005C, strain med2, active compounds read low 0.999 | locus YDL035C, strain GPR1, active compounds read low 1.01 | locus YDL040C, strain nat1, active compounds read low 1 | locus YDL074C, strain BRE1, active compounds read low 1.01 | locus YDL101C, strain DUN1, active compounds read low 1.03 | locus YDL134C, strain PPH21, active compounds read low 1.02 | locus YDL185W, strain tfp1, active compounds read low 1.02 | locus YDL192W, strain arf1, active compounds read low 1.02 | locus YDR001C, strain nth1, active compounds read low 0.992 | locus YDR069C, strain doa4, active compounds read low 1.01 | locus YDR101C, strain arx1, active compounds read low 1.02 | locus YDR137W, strain rgp1, active compounds read low 0.999 | locus YDR150W, strain NUM1, active compounds read low 1.02 | locus YDR159W, strain sac3, active compounds read low 1.01 | locus YDR162C, strain NBP2, active compounds read low 1.04 | locus YDR195W, strain ref2 0.987 | locus YDR297W, strain sur2, active compounds read low 1 | locus YDR318W, strain mcm21, active compounds read low 1.03 | locus YDR334W, strain swr1, active compounds read low 0.999 | locus YDR335W, strain msn5, active compounds read low 1.01 | locus YDR388W, active compounds read low 1.01 | locus YDR392W, strain spt3, active compounds read low 1.01 | locus YDR502C, strain sam2, active compounds read low 1.02 | locus YEL003W, strain gim4, active compounds read low 0.994 | locus YEL037C, strain rad23, active compounds read low 1.01 | locus YEL061C, strain CIN8 (second series), active compounds read low 1.01 | locus YEL061C, strain CIN8, active compounds read low 1.01 | locus YER015W, strain faa2, active compounds read low 1 | locus YER016W, strain bim1, active compounds read low 0.997 | locus YER110C, active compounds read low 1.02 | locus YER111C, strain swi4, active compounds read low 1 | locus YER155C, strain BEM2 (second series), active compounds read low 0.993 | locus YER155C, strain BEM2, active compounds read low 1 | locus YER167W, strain BCK2, active compounds read low 1.02 | locus YFR010W, strain ubp6, active compounds read low 1.01 | locus YGL078C, strain dbp3, active compounds read low 1.02 | locus YGL086W, strain mad1, active compounds read low 1.01 | locus YGL167C, strain pmr1, active compounds read low 0.994 | locus YGL173C, strain kem1, active compounds read low 1.01 | locus YGL227W, strain vid30, active compounds read low 0.999 | locus YGL240W, strain doc1, active compounds read low 0.98 | locus YGL248W, strain PDE1, active compounds read low 1.01 | locus YGL253W, strain hxk2, active compounds read low 1 | locus YGR078C, strain PAC10, active compounds read low 1.02 | locus YGR135W, strain pre9, active compounds read low 1.01 | locus YGR229C, strain SMI1, active compounds read low 1.02 | locus YGR252W, strain gcn5, active compounds read low 1 | locus YHR013C, strain ard1, active compounds read low 1.01 | locus YHR027C, strain rpn1, active compounds read low 1 | locus YHR030C, strain SLT2, active compounds read low 1.03 and 0.992 | locus YHR079C, strain IRE1 (second series), active compounds read low 1.02 | locus YHR079C, strain IRE1, active compounds read low 0.99 | locus YHR094C, strain hxt1, active compounds read low 1.02 | locus YHR129C, strain ARP1, active compounds read low 1.01 | locus YHR142W, strain chs7, active compounds read low 0.972 | locus YHR200W, strain rpn10, active compounds read low 1.02 | locus YIL066C, strain RNR3, active compounds read low 0.944 | locus YIL073C, strain SPO22, active compounds read low 1.04 | locus YIL125W, strain kgd1, active compounds read low 1.02 | locus YIR030C, strain dcg1, active compounds read low 1.03 | locus YJL092W, strain hpr5, active compounds read low 0.998 | locus YJL095W, strain BCK1 (second series), active compounds read low 1 | locus YJL095W, strain BCK1, active compounds read low 1 and 0.985 | locus YJL115W, strain asf1, active compounds read low 1.01 | locus YJL129C, strain trk1, active compounds read low 0.982 | locus YJL134W, strain LCB3, active compounds read low 1.03 | locus YJL154C, strain vps35, active compounds read low 0.996 | locus YJL164C, strain tpk1, active compounds read low 0.998 | locus YJL166W, strain qcr8, active compounds read low 0.993 | locus YJL168C, strain set2, active compounds read low 1.02 | locus YJL187C, strain SWE1 (second series), active compounds read low 1.02 | locus YJR043C, strain POL32, active compounds read low 1.02 | locus YJR066W, strain TOR1, active compounds read low 0.959
